13 molecules from PubChem BioAssay (NCATS) can be followed below.

Records with an inconclusive call do not appear. Calls of active or inactive are those of the source. Unless noted, calls follow the shape of the dose curve; as a rule, active = well fitted curve in the direction sought with a large enough effect; inconclusive = small, poorly fitted or top-dose-only effect, or another doubt; inactive = no such curve, though single readings can be large; an effect the other way counts as inactive or inconclusive. Where only a bound is given, the exact number is not on record here.

Assay [1] relates to Zika virus NS2B-NS3 protease. Description: Primary screen GU AMC qHTS for Zika virus inhibitors (AID 1347154).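 Also: 0% = no-inhibitor control and -100% = no-enzyme control; nearly all actives have a fitted effect of over 70% in size.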 The procedure, abridged:
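Fluorogenic AMC-substrate cleavage by noncovalent NS2B-NS3 protease complex (25 nM, pH 8.0 Tris buffer with Tween 20) followed for 15 minutes at room temperature (~20% conversion). Percent inhibition from ex340/em450 signal change, fitted by 4-parameter Hill equation.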
On the technique in general: qHTS replaces the single test concentration by a dilution series.

A short description of assay [2]: Confirmatory qHTS for small molecule stabilizers of the endoplasmic reticulum resident proteome: Secreted ER Calcium Modulated Protein (SERCaMP) assay (AID 1508628). Also: nearly all actives have a fitted effect of over 40% in size. Also: potency is read from the fitted curve at half-maximal effect. As to activity change, negative = decrease: % is scaled to controls: 0 for no effect and ±100 for the full control effect. The procedure, abridged:
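GLuc-SERCaMP-expressing SH-SY5Y cells, pretreated 16 h with compound, are challenged with thapsigargin to empty ER calcium stores; after 4 h, coelenterazine is added directly to the medium and luminescence is imaged.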

Assay [3] can be described thus: Cell Viability qHTS for small molecule stabilizers of the endoplasmic reticulum resident proteome (AID 1508629).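 Also: human SH-SY5Y neuroblastoma cells carrying the GLuc-SERCaMP reporter; compound exposure about 46 h in total before the viability read; % is scaled to controls: 0 for no effect and ±100 for the full control effect.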 Particulars: cell viability counter-screen, 100 nM thapsigargin for final 4 h.
The nature of assay [4]: Primary qHTS for small molecule stabilizers of the endoplasmic reticulum resident proteome: Secreted ER Calcium Modulated Protein (SERCaMP) assay (AID 1508630). Also: % is scaled to controls: 0 for no effect and ±100 for the full control effect. A digest of the protocol:
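The SH-SY5Y reporter protocol was run at 3 concentrations up to 38.3 uM (primary) or 11 concentrations (follow-up): 16 h compound, 100 nM thapsigargin for 4 h, then extracellular luciferase luminescence.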

In assay [5] the target is Glucocorticoid receptor (Homo sapiens) (UniProt P04150). Description: GR-EFC Redistribution (AID 451; calls by dose curve; also: potency is read from the fitted curve at half-maximal effect). Particulars: CHO-K1 GR-EFC translocation, beta-gal luminescence, 2 h. The procedure, abridged: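 Translocation of GR-ED fusion to nuclear EA restores b-gal, read by luminescence after 1 h room-temperature detection. Engineered CHO-K1 biosensor cells, 1,000/well, exposed 2 h at 37 C to titrations up to 46 uM final.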
Sequence of Glucocorticoid receptor (Homo sapiens) (P04150 whole entry, looked up, the tested form may be a part): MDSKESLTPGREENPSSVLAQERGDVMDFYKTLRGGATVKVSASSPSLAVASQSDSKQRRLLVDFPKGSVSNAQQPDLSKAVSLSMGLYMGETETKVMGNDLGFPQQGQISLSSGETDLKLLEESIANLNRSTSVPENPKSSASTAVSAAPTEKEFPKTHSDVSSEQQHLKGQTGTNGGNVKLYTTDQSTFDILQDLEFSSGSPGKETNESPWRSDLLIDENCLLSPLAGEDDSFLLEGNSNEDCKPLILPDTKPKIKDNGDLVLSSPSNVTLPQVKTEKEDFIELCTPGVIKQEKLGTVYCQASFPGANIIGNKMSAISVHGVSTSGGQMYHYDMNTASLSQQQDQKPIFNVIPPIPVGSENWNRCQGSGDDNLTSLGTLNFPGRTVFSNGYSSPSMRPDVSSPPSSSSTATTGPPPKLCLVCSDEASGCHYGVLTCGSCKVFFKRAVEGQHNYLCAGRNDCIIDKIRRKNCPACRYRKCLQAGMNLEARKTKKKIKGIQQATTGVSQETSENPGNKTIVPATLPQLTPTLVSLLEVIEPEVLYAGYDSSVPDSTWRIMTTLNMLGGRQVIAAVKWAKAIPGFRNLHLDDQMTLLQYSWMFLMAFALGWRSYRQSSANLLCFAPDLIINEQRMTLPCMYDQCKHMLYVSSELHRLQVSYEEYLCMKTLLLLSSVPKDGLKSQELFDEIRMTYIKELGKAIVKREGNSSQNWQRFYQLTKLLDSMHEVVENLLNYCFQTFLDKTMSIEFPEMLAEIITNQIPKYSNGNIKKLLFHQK

For assay [6], the target named is Rap guanine nucleotide exchange factor 3 (Homo sapiens) (UniProt O95398). Description: Confirmatory qHTS for antagonist of cAMP-regulated guanine nucleotide exchange factor 3 (EPAC1) (AID 1645880).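 Also: plate controls were DMSO only for no effect and full effect of the ATA control for full effect; nearly all actives have a fitted effect of over 55% in size.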 A digest of the protocol:
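Released BODIPY-GDP fluoresces less than Rap1-bound BODIPY-GDP; the signal is followed at 480/540 nm at 5-min intervals over 30 min, after 5 min at room temperature. Reactions contain 100 nM EPAC1, 250 nM RAP1B-BODIPY-GDP and 50 uM GDP; results are normalized to ATA and DMSO.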

Assay [7] has the same target. Briefly: Confirmatory qHTS for agonist of cAMP-regulated guanine nucleotide exchange factor 3 (EPAC1) (AID 1645881).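 Also: EPAC1 catalysed release of BODIPY-GDP from Rap1B seen as fluorescence loss; nearly all actives have a fitted effect of over 75% in size.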
Assay [8] concerns the target Rap guanine nucleotide exchange factor 4 (Homo sapiens) (UniProt Q8WZA2). Description: Confirmatory qHTS for agonist of cAMP-regulated guanine nucleotide exchange factor 4 (EPAC2) (AID 1645884).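 Also: nucleotide exchange releases bodipy-GDP from Rap1 and this lowers its fluorescence; % is scaled to controls: 0 for no effect and ±100 for the full control effect; nearly all actives have a fitted effect of over 65% in size.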
Assay [9] concerns the target Mitogen-activated protein kinase 10 (Mus musculus) (UniProt Q61831). Briefly: JNK3 AlphaScreen Assay (AID 530; active = well fitted curve in either direction with a large enough effect, not every such curve was filed as active;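 also: kinase came from lysate of stimulated human HepG2 cells; signal reports phosphorylation of biotinylated GST-cJun 1-79 at Ser73 with 10 µM ATP; % is scaled to controls: 0 for no effect and ±100 for the full control effect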). A digest of the protocol:
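Kinase buffer: 20 mM Tris-HCl pH 7.6, 10 mM MgCl2, 1 mM DTT, 0.1 mM Na3VO4, 0.01% Tween-20; ATP 10 uM. Substrate biotin-GST-cJun(1-79), enzyme from activated HepG2 lysates. Detection by Ser73 phospho-antibody AlphaScreen.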

Assay [10] deals with 3',5'-cyclic-AMP phosphodiesterase 4B (Homo sapiens) (UniProt Q07343). Briefly: qHTS Assay for Inhibitors of PDE-IV (AID 607; active = well fitted activation curve with a large enough effect in the main read-out, with a control signal flat, not every such curve was filed as active; also: % of control where 0% means no effect). A digest of the protocol: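 ACTOne HEK293 cells carry a modified cAMP-gated CNG channel and express endogenous PDE4; plated 1000 cells/well, compounds up to 22.9 uM final. Membrane-potential dye fluorescence (ex 535/em 590) was read; parental cells received 10 uM forskolin + 100 uM RO 20-1724.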
Sequence of 3',5'-cyclic-AMP phosphodiesterase 4B (Homo sapiens) (Q07343 whole entry, looked up): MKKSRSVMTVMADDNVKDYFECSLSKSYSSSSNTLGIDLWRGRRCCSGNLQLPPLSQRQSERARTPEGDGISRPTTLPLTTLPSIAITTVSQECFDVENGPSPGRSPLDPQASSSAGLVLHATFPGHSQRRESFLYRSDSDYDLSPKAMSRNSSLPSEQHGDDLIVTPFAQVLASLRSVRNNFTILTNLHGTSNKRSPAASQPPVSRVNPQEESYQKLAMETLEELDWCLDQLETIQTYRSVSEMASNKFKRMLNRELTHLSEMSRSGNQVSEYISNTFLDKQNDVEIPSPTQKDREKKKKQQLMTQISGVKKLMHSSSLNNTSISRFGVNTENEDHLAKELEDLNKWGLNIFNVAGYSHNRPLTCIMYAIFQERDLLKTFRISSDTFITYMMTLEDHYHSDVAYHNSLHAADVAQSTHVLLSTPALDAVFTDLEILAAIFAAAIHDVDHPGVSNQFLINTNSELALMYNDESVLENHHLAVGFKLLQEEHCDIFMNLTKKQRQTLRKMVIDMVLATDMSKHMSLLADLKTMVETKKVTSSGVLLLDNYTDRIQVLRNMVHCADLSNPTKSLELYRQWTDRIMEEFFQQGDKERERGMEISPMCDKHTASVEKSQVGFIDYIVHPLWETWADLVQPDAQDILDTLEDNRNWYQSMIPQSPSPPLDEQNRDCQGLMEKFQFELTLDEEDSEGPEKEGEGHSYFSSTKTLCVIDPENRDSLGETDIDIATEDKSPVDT

Assay [11] in a line: qHTS Assay for Lipid Storage Modulators (AID 1519; calls by dose curve). Conditions: Drosophila S3 cells, BODIPY lipid droplet/cell ratio, laser cytometry, cells loaded with oleic acid. A digest of the protocol: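 Cells seeded at 5,000 per well were treated with compounds over a concentration series and loaded with oleic acid (400 uM, as added). Lipid droplet fluorescence (488 nm excitation, 500-530 nm channel) was read by laser-scanning cytometry and normalized to 20 uM Triacsin C.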

Assay [12] addresses Ubiquitin carboxyl-terminal hydrolase 1 (Homo sapiens) (UniProt O94782). Briefly: Inhibitors of USP1/UAF1: Pilot qHTS (AID 504865).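 Also: rhodamine fluorescence freed from ubiquitin-rhodamine substrate followed over time; top concentration of the series differs between compounds; % is scaled to controls: 0 for no effect and ±100 for the full control effect; nearly all actives have a fitted effect of over 35% in size.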 A digest of the protocol:
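USP1/UAF1 complex at 1 nM preincubated 15 min at room temperature with compound, then Ub-Rho substrate added at 150 nM final. Fluorescence (480/540 nm) read kinetically in 50 mM HEPES pH 7.8, 0.5 mM EDTA, 1 mM TCEP, 0.1 mg/ml BSA, 0.01% Tween-20.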

For assay [13], the target named is DNA dC->dU-editing enzyme APOBEC-3G (Homo sapiens) (UniProt Q9HC16). Description: qHTS for inhibitors of Vif-A3G interactions: Validation (AID 588379). Also: 0% is about no effect. The procedure, abridged: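 Yellow fluorescence (Ex 488, Em 500-530) of Vif-coexpressing HeLa A3G-eYFP cells, scanned by Acumen cytometer, reports blocked A3G degradation. Cells plated at 700/well overnight at 37 deg C before compound addition, then a further overnight compound incubation at 37 deg C.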
Sequence of DNA dC->dU-editing enzyme APOBEC-3G (Homo sapiens) (Q9HC16 whole entry, looked up): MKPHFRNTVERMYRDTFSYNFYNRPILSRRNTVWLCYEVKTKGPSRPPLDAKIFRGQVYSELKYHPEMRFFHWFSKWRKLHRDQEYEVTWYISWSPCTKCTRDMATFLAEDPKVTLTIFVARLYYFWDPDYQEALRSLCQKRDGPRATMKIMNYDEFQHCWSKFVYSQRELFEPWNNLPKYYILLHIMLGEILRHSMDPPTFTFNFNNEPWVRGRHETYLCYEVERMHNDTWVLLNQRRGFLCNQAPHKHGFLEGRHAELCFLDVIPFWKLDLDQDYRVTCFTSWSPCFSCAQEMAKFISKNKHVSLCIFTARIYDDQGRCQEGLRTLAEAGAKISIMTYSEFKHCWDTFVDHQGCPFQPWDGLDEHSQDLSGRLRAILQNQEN

Sequence of Rap guanine nucleotide exchange factor 3 (Homo sapiens) (O95398 whole entry, looked up): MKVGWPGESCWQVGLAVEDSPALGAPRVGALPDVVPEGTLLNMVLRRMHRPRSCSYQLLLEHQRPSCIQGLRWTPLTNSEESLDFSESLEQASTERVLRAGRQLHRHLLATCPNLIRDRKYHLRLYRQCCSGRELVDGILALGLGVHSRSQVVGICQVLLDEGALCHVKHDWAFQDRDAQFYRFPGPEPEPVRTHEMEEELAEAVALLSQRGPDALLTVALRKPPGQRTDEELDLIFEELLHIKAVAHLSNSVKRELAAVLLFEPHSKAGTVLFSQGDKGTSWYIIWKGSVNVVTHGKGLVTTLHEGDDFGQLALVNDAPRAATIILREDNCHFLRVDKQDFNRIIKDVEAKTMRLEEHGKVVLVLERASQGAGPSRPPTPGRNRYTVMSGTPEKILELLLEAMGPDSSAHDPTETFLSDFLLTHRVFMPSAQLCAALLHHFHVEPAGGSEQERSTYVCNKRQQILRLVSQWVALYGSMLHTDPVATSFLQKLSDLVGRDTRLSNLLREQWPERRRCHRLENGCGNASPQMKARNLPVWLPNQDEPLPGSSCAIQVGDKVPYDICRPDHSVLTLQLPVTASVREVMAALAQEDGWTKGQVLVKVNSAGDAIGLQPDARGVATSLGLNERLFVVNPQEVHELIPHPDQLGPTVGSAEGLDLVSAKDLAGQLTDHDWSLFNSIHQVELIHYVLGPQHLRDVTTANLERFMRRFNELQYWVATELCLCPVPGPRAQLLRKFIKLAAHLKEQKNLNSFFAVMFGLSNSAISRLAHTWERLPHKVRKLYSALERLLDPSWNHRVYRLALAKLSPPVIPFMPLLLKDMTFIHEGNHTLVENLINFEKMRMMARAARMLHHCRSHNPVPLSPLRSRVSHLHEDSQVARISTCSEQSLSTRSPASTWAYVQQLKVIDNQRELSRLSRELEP
Sequence of Ubiquitin carboxyl-terminal hydrolase 1 (Homo sapiens) (O94782 whole entry, looked up): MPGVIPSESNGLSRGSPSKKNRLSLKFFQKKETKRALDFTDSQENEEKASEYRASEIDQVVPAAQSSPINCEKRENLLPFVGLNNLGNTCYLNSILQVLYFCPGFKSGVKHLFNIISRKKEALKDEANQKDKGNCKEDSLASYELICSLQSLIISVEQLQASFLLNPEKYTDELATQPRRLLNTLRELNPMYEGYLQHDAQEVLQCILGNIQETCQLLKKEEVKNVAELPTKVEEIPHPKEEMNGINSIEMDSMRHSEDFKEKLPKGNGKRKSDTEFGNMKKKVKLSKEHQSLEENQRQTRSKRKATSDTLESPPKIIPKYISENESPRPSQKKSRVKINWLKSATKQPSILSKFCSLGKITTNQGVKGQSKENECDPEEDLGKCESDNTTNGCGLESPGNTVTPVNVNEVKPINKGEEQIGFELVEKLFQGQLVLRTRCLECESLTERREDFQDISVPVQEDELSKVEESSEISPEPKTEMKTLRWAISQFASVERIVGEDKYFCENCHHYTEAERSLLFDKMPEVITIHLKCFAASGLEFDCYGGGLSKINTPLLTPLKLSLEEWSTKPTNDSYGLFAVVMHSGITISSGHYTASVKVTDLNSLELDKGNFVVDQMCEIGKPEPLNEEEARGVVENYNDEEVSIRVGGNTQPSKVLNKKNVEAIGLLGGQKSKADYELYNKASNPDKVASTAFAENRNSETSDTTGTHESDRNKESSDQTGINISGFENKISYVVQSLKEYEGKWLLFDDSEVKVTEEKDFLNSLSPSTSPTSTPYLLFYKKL
Sequence of Rap guanine nucleotide exchange factor 4 (Homo sapiens) (Q8WZA2 whole entry, looked up): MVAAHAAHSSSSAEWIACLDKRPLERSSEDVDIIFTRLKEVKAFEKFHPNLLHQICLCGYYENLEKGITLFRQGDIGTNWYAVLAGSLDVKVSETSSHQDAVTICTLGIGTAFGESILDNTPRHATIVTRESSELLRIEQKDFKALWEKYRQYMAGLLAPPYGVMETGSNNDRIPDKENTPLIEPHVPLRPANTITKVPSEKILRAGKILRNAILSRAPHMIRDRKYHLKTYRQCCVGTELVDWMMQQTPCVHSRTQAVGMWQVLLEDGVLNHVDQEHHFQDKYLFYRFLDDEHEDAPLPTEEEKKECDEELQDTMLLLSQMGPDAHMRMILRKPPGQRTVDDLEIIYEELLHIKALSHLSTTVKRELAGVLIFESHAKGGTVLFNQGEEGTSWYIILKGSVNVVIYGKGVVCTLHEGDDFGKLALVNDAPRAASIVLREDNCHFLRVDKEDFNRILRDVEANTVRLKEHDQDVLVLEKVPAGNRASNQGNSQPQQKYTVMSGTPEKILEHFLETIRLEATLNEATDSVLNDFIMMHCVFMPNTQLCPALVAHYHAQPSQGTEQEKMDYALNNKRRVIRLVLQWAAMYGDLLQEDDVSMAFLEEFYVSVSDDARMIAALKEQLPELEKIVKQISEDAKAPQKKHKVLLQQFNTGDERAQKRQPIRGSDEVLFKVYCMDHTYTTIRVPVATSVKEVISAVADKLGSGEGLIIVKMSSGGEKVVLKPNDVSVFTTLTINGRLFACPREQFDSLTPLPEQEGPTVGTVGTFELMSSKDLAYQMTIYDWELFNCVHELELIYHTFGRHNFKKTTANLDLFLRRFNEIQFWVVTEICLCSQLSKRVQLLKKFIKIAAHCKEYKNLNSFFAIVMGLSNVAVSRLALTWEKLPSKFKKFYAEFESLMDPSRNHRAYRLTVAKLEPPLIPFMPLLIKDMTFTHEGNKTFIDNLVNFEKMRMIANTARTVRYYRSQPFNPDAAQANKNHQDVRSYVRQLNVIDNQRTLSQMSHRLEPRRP

As to `CC(C)C[C@H](NC(=O)[C@H](Cc1ccccc1)NC(=O)CNC(=O)[C@H](C)NC(=O)[C@@H](N)Cc1ccc(O)cc1)C(=O)O`, the activity change, negative = inhibition in assay [1] was 14.3% [at 6.83 µM] (inactive). Also, in [2], the activity change, negative = decrease was 16.6% [at 9.4 µM] (inactive). Moreover, the max response in assay [3] was 9.07% (inactive).
With `O=C1CC2OCC=C3CN4CCC56c7ccccc7N1C5C2C3CC46` (configuration not stated), in assay [1], the Potency result was “inactive”.
As to `CC(C)(O)C1O[C@H]2CC[C@@]3(C)[C@@](O)(CC[C@H]4Cc5c([nH]c6ccccc56)[C@@]43C)C2=CC1=O` (some centres not stated), the Potency result in assay [1] and in assay [4] was “inactive” in each case. Moreover, in assay [2], the Potency is 39.8 µM (active).
On to `C=CCN1CCC2(C)c3cc(O)ccc3CC1[C@@H]2C` (some centres not stated), for which the Potency entry in [1] was “inactive”.
Same read-out and setting: under `CO[C@@H]1C[C@@H](C[C@H]2CC[C@H](C)[C@@H]([C@@H](C)C(=O)O)O2)O[C@]2(O[C@](C)([C@H]3CC[C@@](C)(C4OC([C@H]5O[C@@](O)(CO)[C@H](C)C[C@@H]5C)C[C@@H]4C)O3)C[C@H]2C)[C@@H]1C` (some centres not stated) stands “inactive”.
On the same count and under the same terms, the entry for `CCOC(=O)CN1C(=O)CC(C[C@@H](O)C2C[C@@H](C)C[C@H](C)C2=O)CC1=O` (some centres not stated) is “inactive”; for `CCCC[C@H]1C(=O)O[C@H](C)[C@H](NC(=O)c2cccc(NC=O)c2OC)C(=O)O[C@@H](C)[C@@H]1OC(=O)CC(C)C` it is “inactive”; for `C=C(C)C1CCC(C)=CC1c1c(OC)cc(C)cc1OC` (configuration not stated) it is “inactive”.
`CC(C)(O)[C@H]1O[C@@H]2CC[C@]3(C)[C@@]4(C)c5[nH]c6ccccc6c5C[C@@H]4CC[C@]3(O)C2=CC1=O`: the results for the Potency in assay [5] and in assay [2] were > 46 µM (inactive) and 20 µM (active), respectively. For the same molecule, the Potency result in [1] and in [6] was “inactive” each time. Also, the call in [7] and in [8] was inactive.
As for `NC(N)=NCCCCCCCCCCN=C(N)N`, the Potency in assay [5] was > 46 µM (inactive). Besides, in assay [9], the molecule was called inactive. The Potency result in assay [10], in assay [12], in assay [13], in [1], in assay [2] and in assay [4] was “inactive” each time. Also, the activity change, negative = inhibition in assay [11] (at 57.5 µM (top of the series)) was -3.22% (inactive). For the same molecule, the max response in [11] (measured here: cell count channel max response) was 7.9%; in assay [11] (measured here: lipid channel max response), 7.14%.
In the case of `Cc1ccc2c(c1)C1(CCN(CCc3nc(-c4ccccc4)oc3C)CC1)OC(=O)N2`, the Potency entry in [1] was “inactive”.
As for `CC(C)C[C@H](NC(=O)[C@H](Cc1ccccc1)NC(=O)CNC(=O)[C@@H](NC(=O)[C@@H](N)Cc1ccc(O)cc1)[C@H](C)O)C(=O)N[C@H](C(=O)O)[C@H](C)O`, the activity change, negative = inhibition in [1] is 4.9% [at 6.83 µM] (inactive).
As to `CN1C2CCC1CC(OC(c1ccc(F)cc1)c1ccc(F)cc1)C2` (configuration not stated), in assay [1], the Potency entry is “inactive”.
